“And” between values parts separate entries of the source, which are not always exact repeats. Equal values may be shown once. Some structures have more than one record in an assay (separate samples or runs), and their calls can disagree. The source made the active and inactive calls. The calls were made as follows: active = hit-call score of the fitted dose curve at least 0.9, where 1 is the maximum; inactive = score below 0.9.
Tests used:
[1] = ATG_CRE_CIS: Attagene CIS-FACTORIAL HepG2 Assay for human cAMP Responsive Element (CRE) binding protein 3 (AID 2282926); settings: HepG2 CRE cis-reporter, Attagene multiplexed mRNA; actives raise or lower the signal
Outline: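 Capillary electrophoresis of 6-FAM-labelled, HpaI-digested PCR products quantified reporter transcripts. These came from HepG2 transiently transfected with cis-element reporters and exposed to test chemicals for 24 hours, with DMSO defining baseline activity.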

[2] = target: CCAAT/enhancer-binding protein beta (Homo sapiens) (UniProt P17676); assay: ATG_C_EBP_CIS: Attagene CIS-FACTORIAL HepG2 Assay for human CCAAT/Enhancer Binding Protein (C/EBP) beta (AID 2282927); settings: HepG2 Attagene cis-factorial transcription factor reporter; actives raise or lower the signal
Outline: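 Chemical-treated HepG2 cells (24 h) bearing cis-regulated reporter constructs were processed for total RNA, then reverse transcription, PCR amplification, fluorescent primer extension and fragment analysis; gain- and loss-of-signal were fitted against DMSO.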

[3] = ATG_CMV_CIS: Attagene CIS-FACTORIAL HepG2 Assay for human CMV (Internal Marker) (AID 2282928); settings: HepG2 CMV promoter reporter, transcription factor profiling; actives raise or lower the signal;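 also: endpoint acts as a background internal control marker rather than a target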
Outline: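 24 h chemical treatment, HepG2 with transient multi-reporter transfection; RNA → oligo(dT) RT → PCR → 6-FAM extension → HpaI digest → CE fluorescence. Bidirectional fit, DMSO negative control.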

[4] = ATG_DR4_LXR_CIS: Attagene CIS-FACTORIAL HepG2 Assay for human Liver X Receptor (LXR), DR4 submotif (AID 2282929); settings: HepG2 Attagene DR4 cis-reporter, mRNA transcription; actives raise or lower the signal
Outline: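 Fluorescence intensity of labelled reporter cDNA fragments, separated by capillary electrophoresis, gives the signal. HepG2 cells bearing cis-regulated reporter constructs were treated 24 h; activity fitted bidirectionally relative to DMSO negative control.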

[5] = target: Aryl hydrocarbon receptor (Homo sapiens) (UniProt P35869); assay: ATG_Ahr_CIS: Attagene CIS-FACTORIAL HepG2 Assay for human Aryl Hydrocarbon Receptor (Ahr) (AID 2282930); settings: HepG2 AhR cis-factorial reporter transcription; actives raise or lower the signal
Outline: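 Following 24 h of chemical dosing, transfected HepG2 liver cells with cis-driven reporter units were lysed for RNA; reporter mRNA was quantified via RT-PCR and capillary electrophoresis, and responses fitted bidirectionally from DMSO.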

[6] = ATG_AP_1_CIS: Attagene CIS-FACTORIAL HepG2 Assay for human Activator Protein 1 (AP-1) (AID 2282931); settings: HepG2 Attagene cis-factorial AP-1 reporter mRNA; actives raise or lower the signal
Outline: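 Multiplexed HepG2 reporter assay, 24 h dosing. mRNA induction detected by RT-PCR plus capillary electrophoresis. Activity fitted in both directions against DMSO.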

[7] = ATG_AP_2_CIS: Attagene CIS-FACTORIAL HepG2 Assay for human Activator Protein 2 (AP-2) (AID 2282932); settings: HepG2 AP-2 cis-reporter, Attagene transcription factor profiling; actives raise or lower the signal
Outline: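 Cells (HepG2) transfected with promoter-driven reporter constructs, treated 24 h. Total RNA reverse-transcribed, reporter cDNA PCR-amplified, FAM-labelled by primer extension, digested, resolved by capillary electrophoresis. Activity fitted both directions versus DMSO.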

[8] = ATG_BRE_CIS: Attagene CIS-FACTORIAL HepG2 Assay for human Bone Morphogenetic Protein (BMP) Response Element (BRE) (AID 2282933); settings: HepG2 BMP response element reporter, Attagene transcription factor profiling; actives raise or lower the signal
Outline: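 Endogenous transcription factor activity at a BMP response element was monitored in transfected HepG2 cells 24 h after dosing. Fluorescent RT-PCR products were resolved by capillary electrophoresis, and activity was fitted in both directions versus DMSO.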

[9] = target: Retinoic acid receptor alpha (Homo sapiens) (UniProt P10276); assay: ATG_DR5_RAR_CIS: Attagene CIS-FACTORIAL HepG2 Assay for human Retinoic Acid Receptor Alpha (RARE), DR5 submotif (AID 2282934); settings: HepG2 Attagene cis-factorial RARE DR5 reporter, mRNA; actives raise or lower the signal;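 as to AC50: reporter responds to endogenous RAR alpha beta and gamma in HepG2 not RARA alone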
Outline: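 Transfected HepG2 reporter cells are exposed to chemicals for 24 h. Then RNA is extracted and the DR5 element reporter transcript is measured by RT-PCR and capillary electrophoresis, with bidirectional curve fitting relative to DMSO.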

[10] = target: Transcription factor E2F1 (Homo sapiens) (UniProt Q01094); assay: ATG_E2F_CIS: Attagene CIS-FACTORIAL HepG2 Assay for human E2F Transcription Factor 1 (AID 2282935); settings: HepG2 Attagene cis-reporter, E2F reporter RNA transcripts; actives raise or lower the signal
Outline: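 First, HepG2 cells were transfected with reporter transcription units. Next, they were dosed for 24 h. Then RNA was isolated, converted to cDNA, PCR-amplified, FAM-labeled, HpaI-digested and analyzed by capillary electrophoresis.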

Measured: AC50

Sequence of Aryl hydrocarbon receptor (Homo sapiens) (P35869 whole entry, looked up): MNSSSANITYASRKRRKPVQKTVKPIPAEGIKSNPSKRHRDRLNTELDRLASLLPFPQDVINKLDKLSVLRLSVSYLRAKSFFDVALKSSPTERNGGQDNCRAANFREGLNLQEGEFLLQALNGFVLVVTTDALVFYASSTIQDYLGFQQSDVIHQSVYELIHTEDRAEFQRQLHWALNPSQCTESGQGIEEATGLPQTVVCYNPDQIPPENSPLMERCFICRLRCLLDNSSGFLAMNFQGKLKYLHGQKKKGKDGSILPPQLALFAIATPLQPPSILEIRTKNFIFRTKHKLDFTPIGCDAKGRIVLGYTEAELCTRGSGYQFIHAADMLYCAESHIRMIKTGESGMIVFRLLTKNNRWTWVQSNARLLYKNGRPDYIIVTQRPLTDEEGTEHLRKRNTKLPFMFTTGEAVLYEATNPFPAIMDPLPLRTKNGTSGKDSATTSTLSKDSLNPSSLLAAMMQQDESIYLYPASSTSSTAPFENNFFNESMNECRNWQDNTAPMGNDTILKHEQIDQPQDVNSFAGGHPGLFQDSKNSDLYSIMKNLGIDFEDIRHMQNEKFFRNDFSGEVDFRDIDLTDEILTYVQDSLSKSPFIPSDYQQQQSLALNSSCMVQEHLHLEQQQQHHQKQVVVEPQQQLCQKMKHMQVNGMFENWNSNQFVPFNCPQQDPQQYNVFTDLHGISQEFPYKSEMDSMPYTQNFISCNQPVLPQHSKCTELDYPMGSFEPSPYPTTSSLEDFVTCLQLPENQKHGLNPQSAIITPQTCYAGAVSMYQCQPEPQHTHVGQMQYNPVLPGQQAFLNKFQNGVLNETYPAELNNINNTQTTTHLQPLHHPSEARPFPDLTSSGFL
Sequence of CCAAT/enhancer-binding protein beta (Homo sapiens) (P17676 whole entry, looked up, the tested form may be a part): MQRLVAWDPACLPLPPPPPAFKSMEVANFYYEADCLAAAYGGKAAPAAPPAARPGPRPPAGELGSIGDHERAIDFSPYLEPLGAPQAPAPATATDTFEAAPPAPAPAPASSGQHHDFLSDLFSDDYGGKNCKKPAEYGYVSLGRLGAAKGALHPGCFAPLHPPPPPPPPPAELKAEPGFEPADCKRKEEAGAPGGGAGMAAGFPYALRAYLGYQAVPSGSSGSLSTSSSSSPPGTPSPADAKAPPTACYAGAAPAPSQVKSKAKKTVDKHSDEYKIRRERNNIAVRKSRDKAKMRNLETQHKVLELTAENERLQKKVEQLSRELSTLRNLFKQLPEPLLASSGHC
Sequence of Retinoic acid receptor alpha (Homo sapiens) (P10276 whole entry, looked up): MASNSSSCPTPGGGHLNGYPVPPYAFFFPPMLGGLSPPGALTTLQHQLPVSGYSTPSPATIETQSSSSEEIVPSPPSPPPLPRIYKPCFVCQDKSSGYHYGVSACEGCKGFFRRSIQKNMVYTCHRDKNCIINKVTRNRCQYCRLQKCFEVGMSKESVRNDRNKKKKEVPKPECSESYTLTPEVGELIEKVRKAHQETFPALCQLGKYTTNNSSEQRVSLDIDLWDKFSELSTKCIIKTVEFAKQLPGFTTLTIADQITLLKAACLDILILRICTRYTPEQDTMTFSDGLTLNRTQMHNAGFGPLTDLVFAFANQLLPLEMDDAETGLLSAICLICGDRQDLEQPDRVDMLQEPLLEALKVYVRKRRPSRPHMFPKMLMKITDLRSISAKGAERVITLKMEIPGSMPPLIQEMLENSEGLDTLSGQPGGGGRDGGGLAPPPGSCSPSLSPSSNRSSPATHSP
Sequence of Transcription factor E2F1 (Homo sapiens) (Q01094 whole entry, looked up): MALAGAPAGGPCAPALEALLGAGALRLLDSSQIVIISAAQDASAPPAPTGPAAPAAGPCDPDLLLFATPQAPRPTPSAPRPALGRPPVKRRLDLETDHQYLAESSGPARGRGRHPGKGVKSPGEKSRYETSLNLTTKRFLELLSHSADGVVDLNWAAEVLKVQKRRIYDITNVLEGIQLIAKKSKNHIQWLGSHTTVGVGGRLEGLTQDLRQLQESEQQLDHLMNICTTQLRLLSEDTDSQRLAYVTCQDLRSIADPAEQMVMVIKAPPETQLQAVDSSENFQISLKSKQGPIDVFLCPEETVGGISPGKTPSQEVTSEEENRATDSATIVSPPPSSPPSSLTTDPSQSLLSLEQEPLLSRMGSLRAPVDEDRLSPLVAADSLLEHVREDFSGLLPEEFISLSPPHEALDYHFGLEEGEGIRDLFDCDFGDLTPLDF

CC(=O)OC1CC(C)OC(C)O1 (stereo not given)
inactive: all assays above

CC(=O)OCC(COC(C)=O)OC(C)=O
not listed: [9]
inactive: all other assays above

CCN(CC)CCOc1ccc(C(=C(Cl)c2ccccc2)c2ccccc2)cc1
inactive: [1] | [3] | [4] | [5] | [6] | [7] | [8] | [9] | [10]
active: [1] 12.8 µM | [3] 7.17 µM | [4] 3.89 µM and 3.11 µM | [5] 9.35 µM | [7] 11.4 µM

CC(=O)O[C@]1(C(C)=O)CC[C@H]2[C@@H]3C=C(Cl)C4=CC(=O)[C@@H]5C[C@@H]5[C@]4(C)[C@H]3CC[C@@]21C
inactive: [1] | [2] | [3] | [4] | [5] | [6] | [7] | [8] | [10]
active: [3] 100 µM and 73.3 µM and 33.4 µM | [4] 51.7 µM [middle of 4 runs] | [5] 150 µM and 158 µM | [6] 71.5 µM [middle of 4 runs] | [7] 173 µM and 60.4 µM | [8] 30.1 µM and 43.7 µM and 33.4 µM | [10] 145 µM

O=C(NS(=O)(=O)/C=C/c1cccs1)c1ccc(F)cc1Br
inactive: all assays above

Cn1cnc2c1c(=O)[nH]c(=O)n2C
inactive: all assays above

CCCCCCC(C=O)=Cc1ccccc1
inactive: [1] | [2] | [3] | [4] | [6] | [7] | [8] | [9] | [10]
active: [3] 74.3 µM | [5] 37.4 µM and 60 µM | [6] 60 µM | [8] 44.9 µM

O=C(O)c1[nH]n(-c2ccc(S(=O)(=O)O)cc2)c(=O)c1N=Nc1ccc(S(=O)(=O)O)cc1
active: [5] 58.7 µM
not listed: [9]
inactive: all other assays above

CC1=C(C)S(=O)(=O)CCS1(=O)=O
active: [2] 129 µM | [3] 143 µM | [6] 166 µM
not listed: [9]
inactive: all other assays above

O=Cc1ccccc1C=O
inactive: all assays above

NCCOCCOCCN
not listed: [9]
inactive: all other assays above

CC(C)OC(=O)C(C)(C)Oc1ccc(C(=O)c2ccc(Cl)cc2)cc1
active: [3] 67.9 µM | [4] 61 µM | [6] 74.4 µM | [8] 45.7 µM
inactive: all other assays above

NC=O
inactive: all assays above

NC1CCCCC1
inactive: all assays above

O=C(N[C@@H](c1ccccc1)[C@@H]1CCCCN1)c1cccc(C(F)(F)F)c1Cl
active: [1] 25.4 µM | [3] 12.1 µM | [6] 9.01 µM | [7] 33 µM | [9] 20.9 µM
inactive: [2] | [4] | [5] | [8] | [10]

C#CC(O)C(CC)CCCC (stereo not given)
active: [2] 128 µM | [4] 161 µM | [6] 100 µM | [7] 163 µM
not listed: [9]
inactive: all other assays above

CC(COCC(C)OC(=O)c1ccccc1)OC(=O)c1ccccc1 (stereo not given)
inactive: all assays above

CCCCOC(=O)CCCCC(=O)OCCCC
active: [3] 154 µM
inactive: all other assays above

O=C1c2c(O)cccc2Cc2cccc(O)c21
active: [5] 61.7 µM
not listed: [9]
inactive: all other assays above

CC(C)c1cccc(C(C)C)c1
inactive: all assays above

CC(C)COC(=O)CCCCC(=O)OCC(C)C
inactive: all assays above

CCCC[C@H]1CN(CC2CCOCC2)C(=O)OC12CCN(C1(C)CCN(C(=O)c3c(C)ncnc3C)CC1)CC2
not listed: [9]
inactive: all other assays above

CCCCC(CC)COP(=O)(OCC(CC)CCCC)OCC(CC)CCCC (stereo not given)
active: [5] 68.9 µM
not listed: [9]
inactive: all other assays above

CCCCCCCC(=O)OC
not listed: [9]
inactive: all other assays above

CCCCC(CC)CO (stereo not given)
not listed: [9]
inactive: all other assays above

CSc1ccc(Oc2ccc(S(N)(=O)=O)cc2CN(C)C)cc1C
active: [7] 26.8 µM
not listed: [9]
inactive: all other assays above

CC(=O)S[C@H](C(=O)N[C@H]1Cc2ccccc2[C@H]2CCC[C@@H](C(=O)O)N2C1=O)C(C)C
not listed: [9]
inactive: all other assays above

Nc1nc(=S)c2[nH]cnc2[nH]1
active: [2] 100 µM | [3] 19 µM | [5] 66.3 µM | [6] 12 µM
inactive: all other assays above

CO[C@@H]1COCC[C@@H]1N[C@@H]1CC[C@@](C(=O)N2CCc3ncc(C(F)(F)F)cc3C2)(C(C)C)C1
not listed: [9]
inactive: all other assays above

Oc1ccccc1O
active: [3] 25 µM | [6] 13.3 µM
not listed: [5]
inactive: all other assays above

CCCCCCC(CCCCCCCCCCC(=O)OCC(COC(C)=O)OC(C)=O)OC(C)=O (stereo not given)
active: [3] 35.6 µM
not listed: [9]
inactive: all other assays above

CCCCc1nc2cccnc2n1Cc1ccc(-c2ccccc2-c2nnn[nH]2)cc1
not listed: [9]
inactive: all other assays above

CCOCCOCCO
not listed: [9]
inactive: all other assays above

CC(C)(O)c1ccc(CNC(=O)c2cccnc2Oc2ccc(F)cc2)cc1
active: [4] 0.184 µM
not listed: [5]
inactive: all other assays above

O=C1OC(c2ccc(O)cc2)(c2ccc(O)cc2)c2ccccc21
inactive: [8] | [10]
active: [1] 27.2 µM | [2] 184 µM | [3] 177 µM | [4] 54.9 µM | [6] 169 µM | [7] 48.1 µM | [9] 4.2 µM

CN(C)C(=O)NC1(c2ccccc2)CCN(CC[C@@]2(c3ccc(F)c(F)c3)CN(C(=O)c3ccccc3)CCO2)CC1
active: [6] 100 µM
not listed: [9]
inactive: all other assays above

CS(=O)(=O)c1ccc([C@@H](C[C@H]2CCC(=O)C2)C(=O)Nc2cnccn2)cc1Cl
not listed: [9]
inactive: all other assays above

O=C(O)CN(CC(=O)O)CC(=O)O
not listed: [5]
inactive: all other assays above

C=CCCCCCCCCCCCC
active: [3] 100 µM | [4] 177 µM
not listed: [9]
inactive: all other assays above

Reference: PubChem BioAssay (EPA / NIEHS)
